Among all 69,000 compounds or so, about 8,600 (12%) showed an effect of 50% or more. The entries come from a sample that favours strong results as a whole.

From ChEMBL document CHEMBL4513216, “Probing the Open Global Health Chemical Diversity Library for Multistage-Active Starting Points for Next-Generation Antimalarials” (ACS Infect Dis, 2020) come the findings set out here.

The subject of this assay is Plasmodium berghei. In words: Screen against P. berghei liver stage (PbLuc), transformed with Luciferase, at 10uM. The format is functional, HepG2. The note with it: tested at 10 uM.
With `COCc1cc(N2CCOC(c3ccc(Cl)cc3)C2)ncn1` (centres undefined), the INHIBITION is given as 8.64%.

In the case of `Cc1ccc(O)c(C(=O)N2CCOCC2c2c(C)n[nH]c2C)c1` (centres undefined), the INHIBITION is on record as 1.563%.

Consider `CC(c1nc(C(C)(C)C)no1)N1CCN(Cc2ccc(C#N)cc2)CC1` (centres undefined), for which the INHIBITION is on record as -4.94%. Under `Cc1ccc(-c2nc(CN3CCn4c(nnc4C4CC4)C3)co2)cc1` stands -25.9%; under `Cn1cc(CN2CCCC23CCN(C(=O)c2cccs2)CC3)cn1`, 28.4%; under `Cc1cnc(N2CCC3(CCN(CC4CCCC4)C3=O)CC2)nc1`, -9.74%. Under `Cc1nc(N2CCCC2)nc2c1CN(C(=O)NC(C)C)CC2` stands -9.74%; under `CCn1nc(C(C)C)cc1C(=O)NCC1CCCN(c2ccccn2)C1` (centres undefined), 45%.

Turning to `O=C(c1ccc(C2CCCN2C(=O)c2cscn2)s1)N1CCSCC1` (centres undefined), the INHIBITION stood at -30.6%. Under `CC(C)[C@@H]1CN(CCOc2ccc(Cl)cc2)C[C@H]1NS(C)(=O)=O` stands 14.6%; under `c1cc(CNc2ccc(-c3nc(C4CC4)no3)cn2)no1`, 1.98%. Under `Cc1ccn2c(F)c(C(=O)N3CCC4(CCC(=O)N(C)C4)CC3)nc2c1` stands 20.5%; under `Cc1cc(C(=O)N2CCc3nc(C4CCCN4)ncc3C2)cs1` (centres undefined), -16.5%. As for `CS(=O)(=O)N1CCCCC12CCN(C(=O)c1ccccc1)C2` (centres undefined), the figure is 61.8%; as for `Cc1ccsc1-c1cccc(-c2ccn(CC3CCNC3)n2)c1` (centres undefined), 72.6%. For `CC(=O)N1CCN(Cc2coc(-c3cccc(F)c3)n2)CC1`, the INHIBITION was determined as -14.7%. Under `O=C(C1CCOCC1)N1CCO[C@H]2[C@H](OCc3ccncc3)CC[C@@H]21` stands 14.1%. As for `COC(=O)COn1c(SCC(=O)OC)nc2ccccc2c1=O`, the figure is 28.3%; as for `Cn1nc2c(cc1=O)CN(Cc1nc(-c3ccco3)no1)CC2`, -7.31%; as for `Cc1nccn1-c1cc(CNC(=O)C2CCCO2)ccn1` (centres undefined), 21%. Turning to `CS(=O)(=O)CCC(=O)N(CCc1cccc(F)c1)C1CC1`, the INHIBITION was found to be 40.7%.

Consider `CCCn1ncc2c(C(=O)Nc3cnn(CC)c3C)cc(C3CC3)nc21`, for which the INHIBITION was determined as -9.98%. For the molecule `CCCn1cc(Cl)c(C(=O)N2C[C@@H](O)[C@H](NC(C)=O)C2)n1`, the INHIBITION is reported as 0.65%.

On to `Nc1nc(C2CCN(C(=O)c3cnco3)CC2)cs1`, for which the INHIBITION is reported as 18.9%. Take `CC(c1nccs1)n1cc(-c2cc(CN3CCCCC3)cs2)nn1` (centres undefined): the INHIBITION amounted to 21.5%.

Turning to `CN(C(=O)c1ncn2c1CN(C)S(=O)(=O)c1ccccc1-2)C1CC1`, the INHIBITION was -30%.

As to `O=C(c1ccnc(N2CCOC(c3ccc(Cl)cc3)C2)c1)N1CCCC1` (centres undefined), the INHIBITION was determined as 73.5%. Under `Cc1ccc(SC2CCCC2)c(C(=O)NCCO)c1` stands 90.7%.

For the molecule `Cc1cc(NS(=O)(=O)c2ccc(C(=O)O)cc2F)ccc1F`, the INHIBITION came out at -2.33%. Turning to `Cc1nccnc1CCC1COCCN1C(=O)CCc1c(C)noc1C` (centres undefined), the INHIBITION worked out at 9.05%.

Regarding `COc1ccc(Cl)cc1CN(C)CC(=O)Nc1ccnn1C(C)C1CC1` (centres undefined), the INHIBITION is reported as -75.4%.

In the case of `CCC(=O)N1CCC2(CC1)CC(CC(=O)N(C)C)c1ccc(F)cc12` (centres undefined), the INHIBITION came to 51.2%.

For the molecule `Fc1ccc(-c2nc(CN3CCCCC3Cn3cncn3)co2)cc1` (centres undefined), the INHIBITION was -0.113%.

With `COCCC(=O)N1CCCC1c1nc(O)cc(C(C)C)n1` (centres undefined), the INHIBITION is given as 23.2%. Under `Cc1ccc(-c2nc(CN3CCC(C(=O)N(C)C)CC3)cs2)o1` stands 39.5%. Under `CCC(=O)N1CCC2(CC1)CC(N1CCOCC1)c1cc(C)ccc12` (centres undefined) stands 61.8%; under `CN(C)C(=O)CN1C[C@H]2CCN(Cc3ccccc3)CC[C@H]2S1(=O)=O`, 60.3%; under `CS(=O)(=O)N1CCC2(COCc3cnc(-c4ccccc4)nc32)C1` (centres undefined), -69.9%. Consider `CN(Cc1ccc(C#N)cc1)Cc1noc(C(C)(C)C)n1`, for which the INHIBITION was determined as 53.5%. As for `c1cnc(N2CCC(c3cc4cccnc4[nH]3)CC2)nc1`, the figure is 23.2%; as for `COCCc1noc(CN2CCCC2c2c(C)nn(C)c2OC)n1` (centres undefined), 17.4%; as for `C=C1C(C)(C)[C@@H]2CC[C@]1(C(=O)N1CCC(n3cc(CCO)nn3)CC1)C2`, -10.9%. As for `CCn1nc(C)cc1NC(=O)CCn1nc(C)c2ccccc21`, the figure is 20.9%. Under `O=C1CN(Cc2cn(CC3CCN(C4CCSCC4)CC3)nn2)CCN1` stands 32.2%.

For the molecule `O=c1n(CCNc2cccc3ccccc23)nc2ccccn12`, the INHIBITION was 65.2%. Under `CN(C)CCOCc1nnc2n1CCN(Cc1ccco1)CC2` stands 16.4%. Under `Cn1cc(CN2C[C@@H]3COC[C@]3(C(=O)NCc3ccccn3)C2)cn1` stands 13.7%; under `Cc1nc(C)n(CC2CN(Cc3nc4ccccc4s3)CCO2)n1` (centres undefined), 92.3%; under `CCNC(=O)Nc1ncc(-c2cccnc2)s1`, 4.41%.

As for `Nc1nccnc1C1CN(C(=O)c2cnccn2)CCO1` (centres undefined), the INHIBITION came to -9.32%. With `c1ccc(C2CN(c3ncnc4[nH]cnc34)CCO2)cc1` (centres undefined), the INHIBITION is -66.9%.

Take `Cc1ccc(O[C@@H]2C[C@H]3CN(Cc4nccn4C)CCN3C2)cc1`: the INHIBITION is recorded as -15.7%. As for `COc1cc2c(cc1CNC(=O)C(C)n1ccnc1C(C)C)OCCO2` (centres undefined), the figure is 42.3%; as for `CCSc1ccc(C(=O)N2CCCC2C(=O)N2CCOCC2)cn1` (centres undefined), 23.6%.
